Assay outcomes from PubChem.
LMP1 NFkB inh: reduces LMP1-driven NF-kappaB luciferase signal; inhibition, % at 12.5 µM; AID 504558; LMP1-induced NF-kappaB luciferase reporter cells, luminescence; 350,000 compounds, 0.69% hits; in the data active = inhibition above about 41%; inconclusive = no clear call, values can overlap the other calls;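 also: 0% = neutral control wells and 100% = reference inhibitor control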
NSD2 HMT inh: NSD2 (human) methyltransferase inhibition. inhibition, % at 12.5 µM. 310,000 compounds, 0.54% hits. O96028. NSD2 peptide methylation, AlphaScreen, 120 min; in the data active = inhibition above about 50%
HIV Env fusion: inhibitors of HIV Env-mediated cell fusion | HeLa-JRFL Env/CEM21 cell fusion, luciferase | inhibition, % at 12.3 µM | 360,000 compounds, 1.1% hits | AID 651610;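 active = mean replicate inhibition score of at least 50 and every replicate individually at or above 50; inconclusive = only one of the two criteria met; inactive = mean below 50 and not all replicates reaching 50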;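 also: 0% = plate neutral controls and 100% = maraviroc near 300 nM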
N-glyco inh: blocks N-linked glycosylation in D54 reporter cells; reporter increase, % at 12.5 µM; D54 ERlucT glycosylation luciferase reporter, 24 h; percent of 100 nM tunicamycin response; 360,000 compounds, 0.23% hits;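 active = mean luciferase reporter signal, scaled so untreated is 0 and the glycosylation-blocking control 100, at or above a set limit in every replicate; inconclusive = mean reaches the limit but not every replicate does; inactive = mean below the limit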;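 also: luciferase carries N-glycosylation sites so blocking glycosylation raises the light; 0% = median of neutral control wells and 100% = median of 100 nM tunicamycin wells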
PAX8 inh HTS: PAX8 transcriptional activity inhibition; 360,000 compounds, 1.2% hits; RMG-I TPO-luciferase reporter, SteadyGlo, 24 h; inhibition, % at 12.6 µM;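 active = mean replicate inhibition at least 60% with every replicate also reaching 60%; inconclusive = only one of the two criteria is met; inactive = mean below 60% and not all replicates reaching 60%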;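 also: luciferase light reporting Pax8 driven TPO promoter activity; plate controls were median of neutral control wells for no effect and mitoxantrone controls for full effect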
Shn3 inh set2: Schnurri-3 reporter inhibition in Clone20 osteoblasts; Clone20 osteoblast Shn3 3'UTR firefly luciferase, 24 h; inhibition, % at 12.5 µM; 360,000 compounds, 0.52% hits; AID 588674;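 active = mean inhibition of at least 75% with every replicate also reaching 75%; inconclusive = mean inhibition at least 75% but some replicate below; inactive = mean inhibition below 75%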;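 also: 0% = median of neutral control wells and 100% = pilot-screen positive control compound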
Active calls of the source: *; [ ] = dose if it differs, or a comment. This is a sample that favours compounds with a hit; in the whole collection about 2.8% have one here.

For COc1ccc(S(=O)(=O)Nc2ccc3c(c2)C(=O)N([C@H](C)CO)C[C@H](C)[C@@H](CN(C)Cc2ccc(C(=O)O)cc2)OCCCC[C@H](C)O3)cc1 the results were HIV Env fusion 15[16.7 µM] and PAX8 inh HTS -23.
`COC(=O)[C@H](C)NC(=O)Nc1cccc(C)c1` gave LMP1 NFkB inh 49*, NSD2 HMT inh -1, N-glyco inh 3 and Shn3 inh set2 2.
Screening CN(CCO)c1cc(Sc2nc3ccccc3s2)c2nonc2c1[N+](=O)[O-] returned LMP1 NFkB inh 2, NSD2 HMT inh 5, N-glyco inh 2 and Shn3 inh set2 87*.
`CN(C)c1ccc(/C=C2\SC(=O)N(CCc3nnc(N)s3)C2=O)cc1` gave LMP1 NFkB inh 73*, NSD2 HMT inh 0, HIV Env fusion 23, N-glyco inh -21, PAX8 inh HTS 50 and Shn3 inh set2 69.
`CCCSc1ccc2nc(-c3ccccc3)cn2c1` gave LMP1 NFkB inh 68*, NSD2 HMT inh -1, HIV Env fusion -81, N-glyco inh -23, PAX8 inh HTS 48 and Shn3 inh set2 53.
Screening COc1ccc(CN(C)C[C@@H]2OCCCC[C@@H](C)Oc3ccc(NS(=O)(=O)c4ccc(Cl)cc4)cc3C(=O)N([C@H](C)CO)C[C@H]2C)cc1 returned HIV Env fusion 16[16.7 µM] and PAX8 inh HTS 17.
CCC(=O)N1C[C@H](C)[C@H](OC)CN(C)C(=O)c2cc(NS(=O)(=O)CC)ccc2OC[C@@H]1C was read as HIV Env fusion -5[16.7 µM] and PAX8 inh HTS -3.
For O=C(C[C@@H]1CC[C@H]2[C@@H](COC[C@H](O)CN2S(=O)(=O)c2cccc(F)c2)O1)NCCCN1CCOCC1 the results were PAX8 inh HTS -18.
For CO[C@H]1CC[C@H]2CCN(C)C(=O)C[C@@H](c3ccccc3)CN(C)C(=O)c3cccc(C#N)c3OC[C@H]1O2 the results were HIV Env fusion -1[16.7 µM] and PAX8 inh HTS 9.
For O=C1O[C@H](c2ccccc2)[C@H](c2ccccc2)N2[C@H]1[C@@H](C(=O)N1CCCCCCC1)[C@]1(C(=O)Nc3ccccc31)[C@H]2c1ccccc1OCCO the results were HIV Env fusion 59*[16.7 µM] and PAX8 inh HTS 79*.
`O=C(/C=C/c1cccc([N+](=O)[O-])c1)c1ccc([N+](=O)[O-])o1` gave LMP1 NFkB inh 14, HIV Env fusion 56*, N-glyco inh -21, PAX8 inh HTS 27 and Shn3 inh set2 97*.
Screening C[C@H](CO)N1C[C@H](C)[C@H](CN(C)Cc2ccc(C(=O)O)cc2)Oc2ccc(NS(=O)(=O)c3cccs3)cc2C1=O returned HIV Env fusion 4[16.7 µM].
`OC(c1cc(-c2ccc(C(F)(F)F)cc2)nc(C(F)(F)F)c1)C1CCCCN1` (stereo not drawn) gave LMP1 NFkB inh -12, NSD2 HMT inh -3, HIV Env fusion 2, N-glyco inh -22, PAX8 inh HTS 88* and Shn3 inh set2 96*.
Screening O=C(NCCCc1nc2ccccc2[nH]1)c1ccco1 returned LMP1 NFkB inh 9, NSD2 HMT inh -1, HIV Env fusion 84*, N-glyco inh -1 and Shn3 inh set2 12.
COc1ccc(-c2cc(=O)oc3cc(O)ccc23)cc1 was read as LMP1 NFkB inh 19, NSD2 HMT inh -3, HIV Env fusion 36, N-glyco inh -7, PAX8 inh HTS 5 and Shn3 inh set2 15.
For C[C@H]1CN([C@@H](C)CO)C(=O)c2cc(NS(=O)(=O)c3ccc(Cl)cc3)ccc2O[C@H]1CN(C)S(=O)(=O)c1ccccc1 the results were HIV Env fusion 11[16.7 µM] and PAX8 inh HTS 2.
`Cc1cc(C(=O)Nc2cccc3c2O[C@@H](CN(C)C(=O)NC2CCCCC2)[C@@H](C)CN([C@H](C)CO)C3=O)n(C)n1` gave HIV Env fusion -6[16.7 µM] and PAX8 inh HTS 7.
For O=c1cc2oc3cc(O)c(O)cc3c(-c3ccccc3[N+](=O)[O-])c-2cc1O the results were LMP1 NFkB inh 23, NSD2 HMT inh 128*, HIV Env fusion 54, N-glyco inh -13, PAX8 inh HTS 102* and Shn3 inh set2 25.
`c1ccc(-c2c[n+]3c(n2-c2ccccc2)CCC3)cc1` gave LMP1 NFkB inh 11, NSD2 HMT inh 1, HIV Env fusion 17, N-glyco inh 1, PAX8 inh HTS 10 and Shn3 inh set2 53.
COc1ccc(NC(=O)Nc2ccc3c(c2)CC(=O)N([C@H](C)CO)C[C@@H](C)[C@H](CN(C)Cc2ccc(Oc4ccccc4)cc2)O3)cc1 was read as HIV Env fusion 60*[16.7 µM] and PAX8 inh HTS -49.
For O=C([C@@H]1[C@@H](CO)[C@@H]2Cn3c(ccc(-c4cccnc4)c3=O)[C@H]1N2CCC(F)(F)F)N1CCCCC1 the results were PAX8 inh HTS -1.
For COc1cccc(S(=O)(=O)N(C)C[C@H]2Oc3cc(C4=CCCCC4)ccc3S(=O)(=O)N([C@@H](C)CO)C[C@@H]2C)c1 the results were HIV Env fusion 40[16.7 µM] and PAX8 inh HTS 52.
C/C=C/c1ccc2c(c1)O[C@@H](CN(C)C(C)=O)[C@H](C)CN([C@H](C)CO)S2(=O)=O was read as HIV Env fusion -3[16.7 µM].
Screening COc1cccc2c1C(=O)C=C(C)C2=O returned LMP1 NFkB inh -11, NSD2 HMT inh 8, N-glyco inh 8, PAX8 inh HTS 28 and Shn3 inh set2 60.
For CCN1CCN(Cc2ccc(NC(=O)c3ccc(C)c(/C=C/c4cnc(Nc5cc(N6CCNCC6)nc(C)n5)cn4)c3)cc2C(F)(F)F)CC1 the results were LMP1 NFkB inh 69*, N-glyco inh -20 and Shn3 inh set2 96*.
`O=C(C[C@H]1CC[C@@H]2[C@H](COC[C@@H](O)CN2CCC(F)(F)F)O1)NCc1ccc(Oc2ccccc2)cc1` gave HIV Env fusion -21[16.7 µM] and PAX8 inh HTS 51.
Screening Cc1ccc(C2=NN=C(NC(=O)CSc3nc(C)cc(C)n3)SC2)cc1 returned NSD2 HMT inh 3, HIV Env fusion 15 and PAX8 inh HTS 76*.
`COc1ccc(Nc2c(CCc3ccccc3)nc3nc(C)cc(C)n23)cc1` gave HIV Env fusion 85* and PAX8 inh HTS -8.
For N#C/C(=C\c1ccc([N+](=O)[O-])o1)c1nc2ccccc2[nH]1 the results were NSD2 HMT inh 0, HIV Env fusion -141 and PAX8 inh HTS 32.
Screening Cc1ccc(C(=O)c2cnc3ccccc3c2-c2ccccc2)cc1 returned LMP1 NFkB inh 13, NSD2 HMT inh -1, HIV Env fusion 83*, N-glyco inh -9 and Shn3 inh set2 25.
